Hits are enriched below; roughly 19% of the tested compounds scored in any of these assays.
HT1080 IDH1KD tx: qHTS for induction of synthetic lethality in tumor cells producing 2HG: qHTS for the HT-1080-IDH1KD cell line; HT-1080 IDH1 knockdown viability, ATP luminescence, 48 h; Potency, µM (highest dose often 46.1 µM), without a hit: at the highest dose activity, negative = toxicity, hits mostly cytotoxic; hit rate 2% among 360,000; AID 686971, 2013;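 also: potency is read from the fitted curve at half-maximal effect; 0% = DMSO wells and -100% = cell-free medium wells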
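CellTiter-Glo luminescence after 48 h compound exposure at 37 degrees C of IDH1-knockdown HT-1080 cells in 5% FBS RPMI. %Activity scaled between DMSO wells and cell-free media wells, with curves fitted and assigned curve classes.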
HT1080-NT tox: qHTS for induction of synthetic lethality in tumor cells producing 2HG: qHTS for the HT-1080-NT fibrosarcoma cell line; HT-1080-NT fibrosarcoma viability, CellTiter-Glo ATP luminescence, 48 h; Potency, µM (doses to about 46.1 µM), without a hit: top-dose activity, negative = less viability, most hits filed as cytotoxic; hit rate 1.6% among 360,000;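 also: NT is the 2HG producing partner of a matched IDH1 knockdown line; potency is read from the fitted curve at half-maximal effect; 0% = DMSO-treated cells and -100% = media-only wells without cells; nearly all actives have a fitted effect of over 55% in size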
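Toxicity toward the 2HG-producing NT line was scored as %Activity, normalised to DMSO and no-cell wells, from CellTiter-Glo luminescence after 48 hours' treatment.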
TDP1 cell CPT: qHTS for Inhibitors of human tyrosyl-DNA phosphodiesterase 1 (TDP1): qHTS in cells in presence of CPT; chicken DT40 Tdp1-/-;hTDP1 cells + 20 nM CPT, ATP luminescence, 48 h; Potency, µM (series often up to 46.2 µM), for the others: at the highest dose activity change, negative = growth inhibition, hits mostly inhibitors; hit rate 12% among 420,000; also: potency is read from the fitted curve at half-maximal effect; nearly all actives have a fitted effect of over 55% in size
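Cell growth measured by CellTiter-Glo luminescence after a minimum 48 h, 37 C compound exposure with 20 nM CPT in Tdp1-knockout DT40 cells stably expressing hTDP1, seeded 400/well; qHTS titration format.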
IL-1B inflam inh: qHTS for Inhibitors of Inflammasome Signaling: IL-1-beta AlphaLISA Primary Screen | hit rate 4.7% among 360,000 | THP-1 LPS/ATP IL-1B secretion, AlphaLISA, 16 h; hits give low values | activity change, % at 57.5 µM | AID 743279, 2014; in the data active = activity change below about -50%; inconclusive = mostly about -30% to -49%
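Secreted IL-1B measured by AlphaLISA bead assay after 16 h compound exposure of THP-1 cells; compounds (final up to 57.5 uM) added 1 h before LPS (250 ng/mL) and ATP (1.25 mM) stimulation; lower signal means less secretion.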
uPA surface inh: qHTS for Inhibitors of Cell Surface uPA Generation | hit rate 0.31% among 330,000 | cell surface uPA generation assay, qHTS | AID 540303, 2011 | Potency, µM (highest dose often 38.3 µM), inactives show at the highest dose activity change, negative = inhibition, hits mostly inhibitors; active = well fitted inhibition curve with a large enough effect; inconclusive = small, poorly fitted or top-dose-only effect; inactive = no such curve, though single readings can be large or run the other way; tested in mouse RAW 264.7 cells; also: potency is read from the fitted curve at half-maximal effect; nearly all actives have a fitted effect of over 55% in size
DT40 TDP1 no CPT: qHTS for Inhibitors of human tyrosyl-DNA phosphodiesterase 1 (TDP1): qHTS in cells in absence of CPT; DT40 Tdp1-/- hTDP1 cells, no CPT, ATP luminescence, 48 h; hit rate 15% among 420,000; Potency, µM (titrated, usually from 46.2 µM), for the others: at the top dose activity change, negative = growth inhibition, hits mostly inhibitors; also: potency is read from the fitted curve at half-maximal effect; nearly all actives have a fitted effect of over 55% in size
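No-CPT arm: Tdp1-/-;hTDP1 DT40 cells (400/well) plus compounds, incubated ≥48 hr at 37 °C. Readout CellTiter-Glo luminescence.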
* hit, by the source's call; ? = inconclusive; nt = not tested or not shown; [ ] = remark or other dose. Unless noted, calls follow the shape of the dose curve; as a rule, active = well fitted curve in the direction sought with a large enough effect; inconclusive = small, poorly fitted or top-dose-only effect, or another doubt; inactive = no such curve, though single readings can be large; an effect the other way counts as inactive or inconclusive. Unless noted, % is scaled to controls: 0 for no effect and ±100 for the full control effect.

SMILES	HT1080 IDH1KD tx	HT1080-NT tox	TDP1 cell CPT	IL-1B inflam inh	uPA surface inh	DT40 TDP1 no CPT
CCc1nc(NCCCn2ccnc2)c2oc3ccccc3c2n1	-6%	-3%	?	-18	-6%	?
CC(=O)c1ccc(N2CCN(S(=O)(=O)c3cc(-c4cc(C)no4)ccc3C(C)C)CC2)cc1	-17%	5%	?	-13	8%	?
COc1ccc(S(=O)(=O)N2CCSC2c2ccc(N)cc2)cc1 (centres undefined)	0%	-4%	-24%	22	1%	-19%
Cc1ccc2nc(NC(=O)CN(C)S(=O)(=O)c3cccc4nsnc34)sc2c1	8.2µM*	?	3.3µM*	2	-8%	2.9µM*
CCOC(=O)c1ccccc1NC(=O)Cn1c(=O)n(CCCC(=O)NCc2ccc3c(c2)OCO3)c(=O)c2ccccc21	nt	nt	-20%	nt	nt	-23%
COc1ccc(NC(=S)NC2CCCCC2)c(OC)c1	7%	11%	-6%	-7	8%	?
CC(C)(C)[C@H]1COC(=O)[C@@H](Cc2ccc(F)cc2)CC/C=C/C[C@@H](CC(=O)N[C@H](CO)Cc2ccccc2)C(=O)N1	-7%	-17%	8.2µM*	-24	0%	18µM*
C=CCn1c(C)cc(C(=O)COC(=O)c2cncc(Br)c2)c1C	0%	-2%[9.24 µM]	18µM*	3	1%	?
COc1ccc(C(C)=O)cc1CSc1nnc(-c2ccc(Cl)cc2)n1-c1ccccc1	?	?	13µM*	-23	1%	13µM*
CC1CCCC2(C1)NC(=S)c1c(sc3c1CCCC3)N2 (centres undefined)	-4%	-11%	?	-2	4%	3.7µM*
Cc1ccc(C)c(SCC(=O)NCC(c2ccco2)N2CCCCC2)c1 (centres undefined)	-3%	-5%	?	-7	0%	21µM*
Cc1cc(C)cc(-n2ccn3c(CC(C)(C)CC(=O)O)nnc3c2=O)c1	nt	nt	-1%	nt	nt	-1%
CCC(C)c1ccc(N(C(=O)c2ccco2)C(C(=O)NC2CCCC2)c2cccnc2)cc1 (centres undefined)	-22%	-1%	18µM*	-21	0%	16µM*
CN(C)c1ccc2c(c1[N+](=O)[O-])Cc1ccccc1-2	7%	7%	7%	-11	7%	-13%
COC(=O)Nc1ccc(S(=O)(=O)N2c3ccccc3CCC2C)cc1 (centres undefined)	?	2.8µM*	4.6µM*	6	?	2.6µM*
CCCOP(=O)(c1ccc(N(C)C)cc1)C(O)c1ccc(N(C)C)cc1 (centres undefined)	-4%	-22%	-1%	-14	1%	-18%
O=C(Cc1cccc2ccccc12)N/N=C/c1ccc2cccc(O)c2n1	23µM*	?	?	30	-3%	15µM*
COc1cc(CN2CCC3(CC2)c2ccccc2[C@@H](NC(=O)c2ccccc2OC)[C@@H]3O)ccc1F	nt	nt	-12%[9.04 µM]	nt	nt	18µM*
C=CCNCCCCOc1ccccc1-c1ccccc1	?	?	?	-85*	8%	?
CC(=O)N1CCc2cc(S(=O)(=O)NCC(=O)NCc3ccc(F)cc3)ccc21	-5%	7%	3%	17	2%	-20%
Cc1ccccc1-c1cnc(C(O)c2c(C)ccc3ccccc23)[nH]1 (centres undefined)	-27%	-27%	?	-9	nt	?
CCN(CC(=O)Nc1cc(Cl)ccc1C)C(=O)c1cc(S(=O)(=O)N2CCCCCC2)ccc1OC	-7%	-2%	?	?	-4%	18µM*
COc1ccc(/C=C2\Sc3ccc(C(=O)NCCN4CCCCCC4)cc3N(C)C2=O)cc1	5%	9%	?	-26	1%	23µM*

Screening results (PubChem)
